# Reference: article PMC7862700, “An all-to-all approach to the identification of sequence-specific readers for epigenetic DNA modifications on cytosine”
# Assays:
# Test in all cases: DAPPL (digital affinity profiling via proximity ligation, sequencing); 10 mM Tris-HCl pH 7.5, 50 mM NaCl, 1 mM DTT, 4% glycerol, room temperature, 30 min; GST-TFs on glutathione beads, 16-mer random dsDNA library, 0.1% formaldehyde crosslink after washing; high values mean tight binding
# Details in all cases: protein: recombinant; tags: N-terminal GST; dsDNA, one strand shown
# [1] = biological target: ETV1 (Homo sapiens, UniProt P50549 1-477)
# Outline: (§1)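 Human transcription factors carrying a GST fusion were produced in yeast, bound to glutathione beads, tagged with DNA barcodes and pooled together with a tag-only sample. Each pool was held with 200 nmole of a random double-stranded 16-mer DNA library in Tris/NaCl/DTT/glycerol buffer for 30 min at room temperature, then washed, crosslinked in 0.1% formaldehyde, proximity-ligated with BsaI/T4 ligase (1 h, 37 °C), PCR-amplified and sequenced on an Illumina NextSeq500. Binding signal is the read frequency of each hexamer for a given factor divided by its frequency in the tag-only sample.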
# [2] = biological target: T1, ERF (Homo sapiens, UniProt P50548 1-548)
# T1 sequence: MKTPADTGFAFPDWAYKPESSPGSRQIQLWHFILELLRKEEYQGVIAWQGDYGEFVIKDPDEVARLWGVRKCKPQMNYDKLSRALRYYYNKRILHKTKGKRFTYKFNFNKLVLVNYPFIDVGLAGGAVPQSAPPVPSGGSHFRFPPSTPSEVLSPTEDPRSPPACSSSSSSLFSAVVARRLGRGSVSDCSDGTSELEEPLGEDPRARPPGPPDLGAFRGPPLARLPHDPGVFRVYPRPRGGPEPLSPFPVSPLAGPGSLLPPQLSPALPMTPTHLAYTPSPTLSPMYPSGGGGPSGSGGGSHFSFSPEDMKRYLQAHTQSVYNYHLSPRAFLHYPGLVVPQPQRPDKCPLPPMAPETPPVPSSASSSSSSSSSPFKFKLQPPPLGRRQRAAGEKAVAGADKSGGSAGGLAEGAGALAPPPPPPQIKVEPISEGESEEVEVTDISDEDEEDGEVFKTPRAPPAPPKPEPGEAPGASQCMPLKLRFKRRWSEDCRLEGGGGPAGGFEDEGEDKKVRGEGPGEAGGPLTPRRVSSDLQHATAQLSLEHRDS
# Outline: as §1
# [3] = biological target: T2, ETV3L (Homo sapiens, UniProt Q6ZN32 1-361)
# T2 sequence: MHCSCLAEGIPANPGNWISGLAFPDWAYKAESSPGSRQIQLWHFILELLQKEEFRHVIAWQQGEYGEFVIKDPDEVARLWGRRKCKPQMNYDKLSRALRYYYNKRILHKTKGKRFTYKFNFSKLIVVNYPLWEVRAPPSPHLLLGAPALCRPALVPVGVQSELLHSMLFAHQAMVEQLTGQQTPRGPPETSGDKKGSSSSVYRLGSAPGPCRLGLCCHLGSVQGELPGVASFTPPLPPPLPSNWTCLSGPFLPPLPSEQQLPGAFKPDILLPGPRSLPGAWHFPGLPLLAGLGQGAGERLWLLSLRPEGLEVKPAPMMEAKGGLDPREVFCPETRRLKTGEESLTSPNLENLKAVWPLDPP
# Outline: as §1
# [4] = biological target: T3, ETS2 (Homo sapiens, UniProt P15036 1-469)
# T3 sequence: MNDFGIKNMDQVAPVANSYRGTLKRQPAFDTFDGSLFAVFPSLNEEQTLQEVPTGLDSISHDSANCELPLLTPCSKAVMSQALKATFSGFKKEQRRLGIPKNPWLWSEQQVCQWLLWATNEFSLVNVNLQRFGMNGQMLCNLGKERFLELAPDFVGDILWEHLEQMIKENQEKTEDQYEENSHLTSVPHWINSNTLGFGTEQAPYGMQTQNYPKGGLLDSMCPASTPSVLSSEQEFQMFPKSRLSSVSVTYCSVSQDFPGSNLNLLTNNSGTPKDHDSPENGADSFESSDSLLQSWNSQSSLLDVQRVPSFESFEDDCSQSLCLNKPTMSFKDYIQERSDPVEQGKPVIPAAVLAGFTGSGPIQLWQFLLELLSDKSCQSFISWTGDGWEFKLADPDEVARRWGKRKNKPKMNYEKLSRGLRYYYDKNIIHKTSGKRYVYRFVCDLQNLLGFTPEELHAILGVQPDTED
# Outline: as §1
# [5] = biological target: T4, SPDEF (Homo sapiens, UniProt O95238 1-335)
# T4 sequence: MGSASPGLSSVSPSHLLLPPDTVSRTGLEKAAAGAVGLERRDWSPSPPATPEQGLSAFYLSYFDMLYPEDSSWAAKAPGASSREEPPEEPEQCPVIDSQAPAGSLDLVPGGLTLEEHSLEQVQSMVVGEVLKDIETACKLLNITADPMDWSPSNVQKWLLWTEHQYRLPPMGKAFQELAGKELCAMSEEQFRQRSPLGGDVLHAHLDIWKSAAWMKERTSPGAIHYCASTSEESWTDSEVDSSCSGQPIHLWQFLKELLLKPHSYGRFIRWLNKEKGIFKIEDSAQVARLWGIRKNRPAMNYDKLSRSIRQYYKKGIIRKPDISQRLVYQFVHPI
# Outline: as §1
# [6] = biological target: T5, ETV7 (Homo sapiens, UniProt Q9Y603 1-341)
# T5 sequence: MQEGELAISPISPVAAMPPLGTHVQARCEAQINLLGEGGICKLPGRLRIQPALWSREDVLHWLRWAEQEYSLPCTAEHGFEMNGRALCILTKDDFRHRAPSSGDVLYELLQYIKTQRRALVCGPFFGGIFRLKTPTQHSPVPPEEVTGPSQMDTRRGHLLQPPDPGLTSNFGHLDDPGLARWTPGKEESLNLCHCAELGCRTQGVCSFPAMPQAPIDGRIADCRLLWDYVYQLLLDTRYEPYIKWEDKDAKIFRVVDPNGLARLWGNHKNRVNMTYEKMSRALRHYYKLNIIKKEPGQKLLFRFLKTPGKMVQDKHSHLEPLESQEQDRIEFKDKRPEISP
# Outline: as §1
# [7] = biological target: T6, ELF5 (Homo sapiens, UniProt Q9UKW6-2 1-255)
# T6 sequence: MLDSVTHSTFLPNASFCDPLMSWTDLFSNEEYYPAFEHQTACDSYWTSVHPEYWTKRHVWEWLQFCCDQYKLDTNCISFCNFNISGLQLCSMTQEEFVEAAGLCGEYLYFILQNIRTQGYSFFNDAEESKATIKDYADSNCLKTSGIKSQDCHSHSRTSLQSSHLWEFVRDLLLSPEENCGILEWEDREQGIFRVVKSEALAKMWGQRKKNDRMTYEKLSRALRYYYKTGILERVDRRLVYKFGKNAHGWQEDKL
# Outline: as §1
# [8] = biological target: T7, ETV3 (Homo sapiens, UniProt P41162-2 1-143)
# T7 sequence: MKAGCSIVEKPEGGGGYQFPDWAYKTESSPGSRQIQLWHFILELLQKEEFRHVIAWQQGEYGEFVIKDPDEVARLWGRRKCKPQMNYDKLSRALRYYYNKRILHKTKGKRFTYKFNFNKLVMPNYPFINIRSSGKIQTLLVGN
# Outline: as §1
# [9] = biological target: ETV6 (Homo sapiens, UniProt P41212 1-452)
# Outline: as §1
# Chain of ETV1 (P50549 whole entry, the tested form may be a part): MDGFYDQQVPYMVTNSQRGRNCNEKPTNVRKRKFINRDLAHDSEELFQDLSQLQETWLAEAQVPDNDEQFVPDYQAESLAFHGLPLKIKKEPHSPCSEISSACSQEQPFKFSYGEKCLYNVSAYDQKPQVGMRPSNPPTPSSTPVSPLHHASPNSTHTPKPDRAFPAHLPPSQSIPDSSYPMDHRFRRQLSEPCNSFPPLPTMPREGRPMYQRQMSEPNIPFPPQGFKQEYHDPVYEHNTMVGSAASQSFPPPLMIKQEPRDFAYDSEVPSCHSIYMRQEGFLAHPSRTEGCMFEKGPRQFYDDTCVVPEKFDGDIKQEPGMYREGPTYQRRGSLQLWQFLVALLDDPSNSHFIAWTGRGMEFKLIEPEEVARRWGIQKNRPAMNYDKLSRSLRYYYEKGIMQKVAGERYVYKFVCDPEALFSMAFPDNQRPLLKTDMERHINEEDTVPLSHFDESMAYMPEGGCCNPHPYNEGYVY
# Chain of ETV6 (P41212 whole entry): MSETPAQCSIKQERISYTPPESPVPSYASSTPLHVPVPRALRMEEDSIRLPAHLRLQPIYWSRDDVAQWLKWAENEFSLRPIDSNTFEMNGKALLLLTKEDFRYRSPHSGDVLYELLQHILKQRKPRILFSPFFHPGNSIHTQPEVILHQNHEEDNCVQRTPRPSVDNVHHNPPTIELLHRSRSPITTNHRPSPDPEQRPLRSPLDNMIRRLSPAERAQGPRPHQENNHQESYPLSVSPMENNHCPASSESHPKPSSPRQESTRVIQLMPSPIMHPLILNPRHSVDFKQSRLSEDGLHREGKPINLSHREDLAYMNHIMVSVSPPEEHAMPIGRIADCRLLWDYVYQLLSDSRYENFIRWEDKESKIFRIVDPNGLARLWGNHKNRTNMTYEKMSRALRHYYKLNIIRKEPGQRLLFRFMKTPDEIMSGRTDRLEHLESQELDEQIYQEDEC
sequence,measurement,setting,value
ACCCAT,binding signal,[1],"1.19 fold enrichment (6-mer frequency, TF over GST control)"
same,binding signal,[2],"1.31 fold enrichment (6-mer frequency, TF over GST control)"
same,binding signal,[3],"1.34 fold enrichment (6-mer frequency, TF over GST control)"
same,binding signal,[4],"1.37 fold enrichment (6-mer frequency, TF over GST control)"
same,binding signal,[5],"1.21 fold enrichment (6-mer frequency, TF over GST control)"
same,binding signal,[6],"1.37 fold enrichment (6-mer frequency, TF over GST control)"
same,binding signal,[7],"1.24 fold enrichment (6-mer frequency, TF over GST control)"
same,binding signal,[8],"1.25 fold enrichment (6-mer frequency, TF over GST control)"
same,binding signal,[9],"1.24 fold enrichment (6-mer frequency, TF over GST control)"
